Reference: PubChem BioAssay (Tox21)
Results filed as inconclusive are left out. Activity calls are given as the source filed them. Calls follow the shape of the dose curve; as a rule, active = well fitted cell-killing curve with a large enough effect in the repeat runs; inconclusive = weak or mixed curves; inactive = flat fitted curve, though single readings scatter.

Assay: qHTS RealTime-Glo MT Cell Viability Assay in HepG2 cells - 24 hour (AID 1224867); also: nearly all actives have a fitted effect of over 50% in size
Details: RealTime-Glo luminescence; series mostly up to 76.8 µM
Source text: U.S. Tox21 Program National Center for Advancing Translational Sciences [NCATS] NIH Chemical Genomics Center [NCGC] U.S. Environmental Protection Agency [EPA] National Institutes of Environmental Health Sciences [NIEHS] National Toxicology Program [NTP] U.S. Food and Drug Administration [FDA] Tox21 Assay Overview: Measure of cell viability is critical in the cell-base assay. Analysis of cell viability is necessary for the characterization of cell responses to cytotoxic drugs and environmental stress. A RealTime-Glo MT Cell Viability Assay to monitor cell viability in real time of continues cell culture during 40 hours of compound treatment was used to screen Tox21 10K library compounds in HepG2 cells. The RealTime-Glo MT Cell Viability Assay is a nonlytic, homogeneous, bioluminescent method to measure cell viability in real time using a simple, plate-based method. The assay involves adding NanoLuc luciferase and a cell-permeant prosubstrate to cells in culture. Viable cells reduce the proprietary prosubstrate to generate a substrate for NanoLuc luciferase. This substrate diffuses from cells into the surrounding culture medium, where it is rapidly used by the NanoLuc Enzyme to produce a luminescent signal. The signal correlates with the number of viable cells, making the assay well suited for cytotoxicity studies.
Tox21 Assay Protocol Summary: The mixture of HepG2 cell suspension and reagents were dispensed at 600cells/6 ul/well in 1536-well tissue culture treated black solid bottom plates using a Multidrop dispenser. After the assay plates were incubated at a 37 C/5% CO2 incubator for 5 hours, 23 nL of compounds dissolved in DMSO, positive and negative controls was transferred to the assay plate by a pintool work station. The plates were incubated at 37 C for 40 hours. The luminescence intensity were measured at 0h, 8h, 16h, 24h, 32h and 40h time points using ViewLux plate reader during compound treatment.
% is scaled to controls: 0 for no effect and ±100 for the full control effect.

| SMILES | outcome | activity change, negative = cytotoxicity |
| --- | --- | --- |
| Nc1ccnc(=O)[nH]1 | inactive |  |
| CCC(=O)c1ccc(O)cc1 | inactive |  |
| Nc1ccc(S(=O)(=O)Nc2ccccn2)cc1 | inactive |  |
| Cc1cccc(C(=O)O)c1[N+](=O)[O-] | inactive |  |
| CC(C)(C)NCCO | inactive |  |
| CCCOC(=O)CCCCC(=O)OCCC | inactive |  |
| O=C1OC(=O)c2ccccc21 | inactive |  |
| NC(Cc1c[nH]c2ccccc12)C(=O)O (stereo not given) | inactive |  |
| NCCc1ccn[nH]1 | inactive |  |
| CC(C)CCC(=O)CCC(C)C | inactive |  |
| C=CCOc1c(Br)cc(C(C)(C)c2cc(Br)c(OCC=C)c(Br)c2)cc1Br | inactive |  |
| CC(C)COC(=O)CC(C(=O)OCC(C)C)S(=O)(=O)O (stereo not given) | inactive |  |
| COc1cc2c(Nc3ccc(Br)cc3F)ncnc2cc1OCC1CCN(C)CC1 | inactive |  |
| C=CCOC(=O)c1ccc(C(=O)OCC=C)c(C(=O)OCC=C)c1 | inactive |  |
| CC(=O)Nc1ccc(C)cc1 | inactive |  |
| CCCCCCCCCOCC1CO1 (stereo not given) | inactive |  |
| Cc1ccccc1C(=O)N1CC/C(=N\OS(=O)(=O)O)c2ccc(Cl)cc21 | inactive |  |
| O=C(O)Cc1cccc(-c2cc(CCCCCCc3ccc(O[C@H]4O[C@H](CO)[C@@H](O)[C@H](O)[C@@H]4O)c(-c4cccc(CC(=O)O)c4)c3)ccc2O[C@H]2O[C@H](CO)[C@@H](O)[C@H](O)[C@@H]2O)c1 |  | 2.07% [at 0.29 µM] (inactive) |
| C=C(C)C(=O)OCCCCCCOC(=O)C(=C)C | inactive |  |
| O=C(Nc1cccc(C2=NCCN2)c1)Nc1cccc(C2=NCCN2)c1 |  | 1.81% [at 15.8 µM] (inactive) |

| SMILES | outcome | activity change, negative = cytotoxicity |
| --- | --- | --- |
| Cc1cccc(Nc2ccncc2S(=O)(=O)NC(=O)NC(C)C)c1 | inactive |  |
| CCC(=O)OCCC(C)CCC=C(C)C (stereo not given) | inactive |  |
| CCC(C)(CCC(C)C)C(=O)[O-].CCC(C)(CCC(C)C)C(=O)[O-].[Zn+2] (stereo not given) | inactive |  |
| COc1ccc(OC)c(NC(=O)CC(C)=O)c1 | inactive |  |
| CCCCCCCC[Si](OCC)(OCC)OCC | inactive |  |
| O=C1NC2NC(=O)NC2N1 (stereo not given) | inactive |  |
| Nc1ccc(S(=O)(=O)NC(=O)c2ccccc2)cc1 | inactive |  |
| CCCC(C)CC (stereo not given) | inactive |  |
| Cc1nc([N+](=O)[O-])cn1-c1ccc([N+](=O)[O-])cc1 | inactive |  |
| C=CC(C)(O)CC/C=C(\C)CC (stereo not given) | inactive |  |
| CNC(=O)NC | inactive |  |
| C1=CCC(c2ccccc2)CC1 (stereo not given) | inactive |  |
| CC(C)=CC(C)(C)C | inactive |  |
| CC1=NN(c2ccc(S(=O)(=O)O)cc2)C(=O)C1N=Nc1ccccc1 (stereo not given) | inactive |  |
| CCCCCCCCCCC | inactive |  |
| CCCCCCCCC(=O)OCC | inactive |  |
| COCC(=O)Nc1c(I)c(C(=O)NCC(O)CO)c(I)c(C(=O)N(C)CC(O)CO)c1I (stereo not given) | inactive |  |
| CCNC(=O)NCCCOc1cccc(CN2CCCCC2)c1 | inactive |  |
| CCCCC(CC)CNC(=O)CC(C)OC(=O)CCC(=O)O (stereo not given) | inactive |  |
| CCCCCCCCCCCCC | inactive |  |
